The source made the active and inactive calls.

A short description of experiment [1]: optical density shifts of acrAB sulA E. coli – strain DRC41, OD650, 48 h, E. coli filamentation inducer project, primary screen (AID 1152).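 Note: E. coli MC1000 strain DRC41 lacking acrAB efflux pump and sulA.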 Conditions: higher = more signal, called active from +8 up or from −8 down.
Experiment [2] can be described thus: probe aLefty1 binding on compound microarray – biochemical, small-molecule microarray, 635/667 nm fluorescence, primary screen (AID 1153).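 Note: score merges spot fluorescence with signal-to-noise ratio from the scanned slide images.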 The note with it: higher = more signal.
A short description of experiment [3]: plasmodial surface anion channel blockers, osmotic lysis – cell-based, P. falciparum Indochina, OD700, 1 h, primary screen (AID 1154). Conditions: P. falciparum Indochina infected RBC osmotic lysis, higher = more signal, called active from +8 up or from −8 down.
Experiment [4] in a line: plasmodial surface anion channel blockers, osmotic lysis – cell-based, P. falciparum Indochina, OD700, 2 h, primary screen (AID 1155).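 Note: lysis reports solute entry through the parasite surface anion channel PSAC.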 The note with it: P. falciparum Indochina infected erythrocytes, higher = more signal, called active from +8 up or from −8 down.
Experiment [5] can be described thus: changes in parasitized red cell lysis, either direction – P. falciparum Indochina, OD700, 3 h, PSAC antagonist project, primary screen (AID 1156). The note with it: P. falciparum-infected erythrocytes, osmotic lysis, higher = more signal, called active from +8 up or from −8 down.
Experiment [6] can be described thus: plasmodial surface anion channel blockers, osmotic lysis – cell-based, P. falciparum Indochina, OD700, 18 h, primary screen (AID 1157). Conditions: P. falciparum Indochina infected erythrocytes, osmotic lysis OD700, 18 h; higher = more signal, called active from +8 up or from −8 down.
Experiment [7] can be described thus: S6 kinase pathway phospho-S6 level changes – cell-based, A549, cytoblot, luminescence, serum-stimulated, primary screen (AID 1158).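 Note: serum-stimulated A549 lung adenocarcinoma cells; signal is phosphorylated S6 detected by cytoblot immunostaining with HRP secondary.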 Conditions: 5 h, higher = more signal.
Experiment [8] addresses NADPH oxidase 2 (Homo sapiens) (UniProt P04839). Briefly: compounds shifting NOX2 Amplex Red fluorescence – cell-based, HEK293-NOX2, PMA-stimulated, NOX inhibitor project, primary screen (AID 1159). Note: test concentration not given here. The note with it: 45 min, higher = more signal, called active from +8 up or from −8 down.
Experiment [9] addresses NADPH oxidase 4 (Homo sapiens) (UniProt Q9NPH5). Kind of experiment: compounds shifting NOX4 Amplex Red fluorescence – cell-based, HEK293-NOX4, tetracycline-induced, NOX inhibitor project, primary screen (AID 1160). The note with it: HEK293-NOX4, Amplex Red H2O2 fluorescence, 45 min; higher = more signal, called active from +8 up or from −8 down.
For experiment [10], the target named is NADPH oxidase 5 (Homo sapiens) (UniProt Q96PH1). Kind of experiment: compounds shifting NOX5 Amplex Red fluorescence – cell-based, HEK293-NOX5, NOX inhibitor project, primary screen (AID 1161). The note with it: HEK293-NOX5, ionomycin, 45 min, higher = more signal.
NADPH oxidase 5 (Homo sapiens), sequence (Q96PH1 whole entry, looked up): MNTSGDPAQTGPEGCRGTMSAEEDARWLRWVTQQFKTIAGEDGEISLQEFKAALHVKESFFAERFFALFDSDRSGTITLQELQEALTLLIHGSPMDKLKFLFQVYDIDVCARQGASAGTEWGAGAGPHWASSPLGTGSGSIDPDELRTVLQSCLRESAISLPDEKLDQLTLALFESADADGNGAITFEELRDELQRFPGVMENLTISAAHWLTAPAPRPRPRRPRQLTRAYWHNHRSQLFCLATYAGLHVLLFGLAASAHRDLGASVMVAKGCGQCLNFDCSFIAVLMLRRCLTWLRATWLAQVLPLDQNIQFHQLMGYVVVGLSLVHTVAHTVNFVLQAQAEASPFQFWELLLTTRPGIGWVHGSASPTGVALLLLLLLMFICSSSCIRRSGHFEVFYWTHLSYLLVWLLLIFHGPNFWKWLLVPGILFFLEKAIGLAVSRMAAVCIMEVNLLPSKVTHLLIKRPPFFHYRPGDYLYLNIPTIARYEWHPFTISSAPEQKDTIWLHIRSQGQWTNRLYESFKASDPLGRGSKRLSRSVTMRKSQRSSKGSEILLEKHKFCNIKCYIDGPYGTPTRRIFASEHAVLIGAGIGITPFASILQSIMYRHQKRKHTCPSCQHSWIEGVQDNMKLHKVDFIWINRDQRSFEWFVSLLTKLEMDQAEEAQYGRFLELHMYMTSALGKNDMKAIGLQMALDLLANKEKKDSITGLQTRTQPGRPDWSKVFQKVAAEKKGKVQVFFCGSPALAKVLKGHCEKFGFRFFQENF
Experiment [11] can be described thus: compound effects on lung adenocarcinoma cell viability – A549, calcein-AM fluorescence, 48 h, basal, profiling panel (AID 1162). Note: test concentration not given here. The note with it: higher = more signal.
A short description of experiment [12]: compound effects on differentiated 3T3-L1 adipocyte viability – cell-based, 3T3-L1 adipocytes, calcein-AM fluorescence, 48 h, basal, profiling panel (AID 1163). Note: test concentration not given here. The note with it: 3T3-L1 adipocytes viability, higher = more signal.
The nature of experiment [13]: compound effects on hepatocellular carcinoma cell viability – HepG2, calcein-AM fluorescence, 48 h, basal, profiling panel (AID 1164). Note: test concentration not given here. The note with it: higher = more signal.
Experiment [14] can be described thus: compound effects on multiple myeloma cell viability – MM1S, calcein-AM fluorescence, 48 h, basal, profiling panel (AID 1165). Note: test concentration not given here. Conditions: higher = more signal.
Experiment [15] can be described thus: calcein-AM signal in unstimulated myeloma cells – cell-based, calcein-AM fluorescence, 48 h, PK04 Diversity Set, profiling panel (AID 1166).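 Note: cells grown under basal conditions without added stimulus; test concentration not given here.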 The note with it: RPMI8226 myeloma viability, higher = more signal.
A short description of experiment [16]: JC-1 mitochondrial signal, unstimulated HepG2 cells – cell-based, JC-1 fluorescence, 24 h, 100 nL compound, profiling panel (AID 1167). Note: test concentration not given here. Conditions: HepG2 mitochondrial potential, higher = more signal.
A short description of experiment [17]: JC-1 mitochondrial signal, unstimulated adipocytes – cell-based, JC-1 fluorescence, 3T3-L1 adipocytes, 24 h, 100 nL compound, profiling panel (AID 1168). Note: test concentration not given here. Conditions: JC-1 mitochondrial fluorescence, higher = more signal, called active from +8 up or from −8 down.
Experiment [18] can be described thus: JC-1 mitochondrial signal, unstimulated myeloma cells – cell-based, JC-1 fluorescence, RPMI8226, 24 h, 100 nL compound, profiling panel (AID 1169). Note: test concentration not given here. The note with it: JC-1 mitochondrial potential fluorescence, higher = more signal.
Experiment [19] is described as follows: JC-1 mitochondrial signal, unstimulated MM1S myeloma – cell-based, JC-1 fluorescence, 24 h, 100 nL compound, profiling panel (AID 1170). Note: test concentration not given here. The note with it: MM1S mitochondrial potential, higher = more signal.
The nature of experiment [20]: resazurin metabolic signal in A549 cells – cell-based, resazurin fluorescence, 24 h, PK04 Diversity Set, profiling panel (AID 1171). Note: test concentration not given here. Conditions: A549 viability, higher = more signal, called active from +8 up or from −8 down.

NADPH oxidase 4 (Homo sapiens), sequence (Q9NPH5 whole entry, looked up): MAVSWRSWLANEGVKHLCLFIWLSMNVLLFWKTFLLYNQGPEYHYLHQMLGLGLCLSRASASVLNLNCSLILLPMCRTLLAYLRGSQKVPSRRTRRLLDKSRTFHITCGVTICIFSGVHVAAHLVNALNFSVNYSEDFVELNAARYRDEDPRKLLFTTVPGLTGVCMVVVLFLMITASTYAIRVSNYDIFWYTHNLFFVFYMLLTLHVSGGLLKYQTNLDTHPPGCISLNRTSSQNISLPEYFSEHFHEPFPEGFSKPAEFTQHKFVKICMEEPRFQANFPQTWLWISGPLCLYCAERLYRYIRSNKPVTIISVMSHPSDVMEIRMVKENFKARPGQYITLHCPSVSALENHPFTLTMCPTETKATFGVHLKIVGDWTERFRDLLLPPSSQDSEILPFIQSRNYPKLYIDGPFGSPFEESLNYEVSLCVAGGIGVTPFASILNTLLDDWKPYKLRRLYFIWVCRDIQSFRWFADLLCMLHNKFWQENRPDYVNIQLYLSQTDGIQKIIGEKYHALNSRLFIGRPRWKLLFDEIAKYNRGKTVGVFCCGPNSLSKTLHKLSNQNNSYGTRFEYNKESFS
NADPH oxidase 2 (Homo sapiens), sequence (P04839 whole entry, looked up): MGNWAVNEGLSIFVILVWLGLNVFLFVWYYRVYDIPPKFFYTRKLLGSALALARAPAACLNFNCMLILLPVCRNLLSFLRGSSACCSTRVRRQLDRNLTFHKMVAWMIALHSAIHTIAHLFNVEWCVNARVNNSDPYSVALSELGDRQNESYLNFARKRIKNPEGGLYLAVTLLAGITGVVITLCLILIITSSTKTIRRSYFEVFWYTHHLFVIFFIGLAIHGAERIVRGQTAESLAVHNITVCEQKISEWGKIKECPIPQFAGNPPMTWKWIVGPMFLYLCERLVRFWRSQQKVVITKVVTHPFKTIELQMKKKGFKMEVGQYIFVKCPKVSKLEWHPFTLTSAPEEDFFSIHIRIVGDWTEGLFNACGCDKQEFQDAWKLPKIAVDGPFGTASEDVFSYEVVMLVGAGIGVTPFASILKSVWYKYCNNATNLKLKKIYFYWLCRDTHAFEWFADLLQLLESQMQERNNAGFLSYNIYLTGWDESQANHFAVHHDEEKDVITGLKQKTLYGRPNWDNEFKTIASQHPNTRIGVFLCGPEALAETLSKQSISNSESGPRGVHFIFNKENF

With `COc1ccc(C#Cc2ccc3c(c2)[C@]2(C(=O)N3)[C@H](C(=O)Nc3nc4ccccc4s3)[C@H]3C(=O)O[C@H](c4ccccc4)[C@H](c4ccccc4)N3[C@@H]2c2ccc(O)cc2)cc1`, the z-score in [1] is 0.663 (inactive); in experiment [3], -0.383 (inactive); in experiment [4] it was 0.53 (inactive); in experiment [5] it was -6.71 (inactive); in experiment [6] it was 0.957 (inactive); in [7] it was -0.249. Further, the z-score is 0.548 (inactive) in experiment [8]; 0.792 (inactive) in [9]; -2.5 in experiment [10]; -0.151 in [11]; 0.341 in [12]; 0.949 in [13]. For the same compound, the z-score in experiment [14] is -0.561; in [15], -1.37; in experiment [16] it was -3.71; in experiment [17], -0.298 (inactive); in experiment [18], -1.02; in [19], -1.18. For the same compound, in experiment [20], the z-score was 0.279 (inactive). Moreover, the composite z-score in experiment [2] was 1.1.
On to `O=C1O[C@@H](c2ccccc2)[C@@H](c2ccccc2)N2[C@@H](c3ccccc3OCCO)[C@]3(C(=O)Nc4ccc(C#CC5=CCCCC5)cc43)[C@@H](C(=O)N3CCCCCCC3)[C@H]12`, for which the z-score is -0.511 (inactive) in experiment [1]; -0.0047 (inactive) in experiment [3]; 0.0859 (inactive) in experiment [4]; -0.339 (inactive) in [5]; 0.68 (inactive) in experiment [6]; -0.359 in experiment [7]. Further, the z-score in [8] is 0.624 (inactive); in experiment [9], 0.55 (inactive); in experiment [10], -0.797; in experiment [11] it was -1.66; in experiment [12], 0.25; in experiment [13], 0.297. The z-score in experiment [14] was -3.09; in [15], -2.79; in [16], 1.19; in experiment [17], -1.85 (inactive); in experiment [18] it was -0.715; in experiment [19], -1.75. Besides, the z-score in experiment [20] is -0.312 (inactive). The compound also gave a composite z-score in experiment [2] of 2.96.
Take `O=C1O[C@H](c2ccccc2)[C@H](c2ccccc2)N2[C@H]1[C@@H](C(=O)N1CCCCCCC1)[C@]1(C(=O)Nc3ccc(C#CC4=CCCCC4)cc31)[C@H]2c1ccc(OCCO)cc1`: the z-score in experiment [1] was 2.72 (inactive); in experiment [3], 10.2 (active); in experiment [4] it was 0.658 (inactive); in experiment [5] it was 1.08 (inactive); in experiment [6], -1.25 (inactive); in experiment [7], 2.85. Besides, the z-score in experiment [8] was -0.708 (inactive); in [9], 0.14 (inactive); in experiment [10] it was -2.05; in [11], -0.733; in experiment [12], 1.67; in experiment [13], -0.103. Moreover, the z-score in experiment [14] is -0.0425; in experiment [15], -1.4; in experiment [16], -1.68; in [17] it was -5.35 (inactive); in experiment [18], -1.02; in [19], -0.729. In addition, the z-score in experiment [20] was -0.0973 (inactive). Further, the composite z-score in [2] was determined as 2.88.
Regarding `COc1ccc(C(O)C2C=CC3C(=O)N(Cc4ccccc4)C(=O)C3N2n2cnnc2)cc1OCc1ccccc1` (stereo not given), the z-score is 0.209 (inactive) in experiment [1]; 1.3 (inactive) in experiment [3]; 0.0118 (inactive) in [4]; 0.372 (inactive) in [5]; -1.82 (inactive) in experiment [6]; 1.42 in [7]. The z-score is -0.361 (inactive) in experiment [8]; -0.079 (inactive) in [9]; 0.384 in experiment [10]; 0.187 in experiment [11]; 0.534 in [12]; -0.345 in experiment [13]. Besides, the z-score is 0.195 in [14]; -1.79 in experiment [15]; -0.323 in experiment [16]; -1.06 (inactive) in [17]; 0.593 in [18]; -0.882 in experiment [19]. The z-score in experiment [20] was 0.18 (inactive). In experiment [2], this compound returned a composite z-score of 0.142.
Regarding `C=CCC(OC(C)=O)[C@@H]1[C@@H](N(Cc2ccc(-c3ccccc3)cc2)C(=O)c2ccc(-c3ccccc3)cc2)c2cc(OCCCO)ccc2N1C(=O)Cc1ccc2ccccc2c1` (stereo not given in full), the z-score was -0.706 (inactive) in experiment [1]; 0.05 (inactive) in [3]; 0.129 (inactive) in [4]; -0.472 (inactive) in experiment [5]; 0.408 (inactive) in experiment [6]; -0.309 in experiment [7]. The z-score in [8] is 0.795 (inactive); in [9], 1 (inactive); in [10], 0.532; in [11] it was -0.475; in [12], 0.367; in experiment [13], 0.325. For the same compound, the z-score in experiment [14] is -2.3; in experiment [15], -0.806; in [16] it was 0.96; in experiment [17] it was -1.07 (inactive); in [18], -0.793; in experiment [19], 0.292. The z-score in experiment [20] is 1.2 (inactive). The compound further registered a composite z-score in experiment [2] of 0.155.

Values taken from PubChem BioAssay.
